Results as given in PubChem BioAssay AID1963316 (National Center for Advancing Translational Sciences (NCATS), 2024).
Inconclusive results are not listed. Where a call stands in place of a potency, no number is given. The source made the active and inactive calls. Calls follow the shape of the full dose curve.

Biological target: Tyrosine-protein kinase ABL1 (Homo sapiens) (UniProt P00519)
Experiment: ABL1 kinase (ABL1-N-HiBiT) SDR gain of signal screen - plus ATP
Summary of the method: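 ABL1-N-HiBiT protein (10 nM final) with 50 uM ATP incubated with compounds for 30 min at RT, protected from light. Nano-Glo HiBiT reagent then added for 10 min; luminescence read on CCD imager, with DMSO neutral and imatinib positive controls.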

Tyrosine-protein kinase ABL1 (Homo sapiens), sequence (P00519 whole entry, looked up): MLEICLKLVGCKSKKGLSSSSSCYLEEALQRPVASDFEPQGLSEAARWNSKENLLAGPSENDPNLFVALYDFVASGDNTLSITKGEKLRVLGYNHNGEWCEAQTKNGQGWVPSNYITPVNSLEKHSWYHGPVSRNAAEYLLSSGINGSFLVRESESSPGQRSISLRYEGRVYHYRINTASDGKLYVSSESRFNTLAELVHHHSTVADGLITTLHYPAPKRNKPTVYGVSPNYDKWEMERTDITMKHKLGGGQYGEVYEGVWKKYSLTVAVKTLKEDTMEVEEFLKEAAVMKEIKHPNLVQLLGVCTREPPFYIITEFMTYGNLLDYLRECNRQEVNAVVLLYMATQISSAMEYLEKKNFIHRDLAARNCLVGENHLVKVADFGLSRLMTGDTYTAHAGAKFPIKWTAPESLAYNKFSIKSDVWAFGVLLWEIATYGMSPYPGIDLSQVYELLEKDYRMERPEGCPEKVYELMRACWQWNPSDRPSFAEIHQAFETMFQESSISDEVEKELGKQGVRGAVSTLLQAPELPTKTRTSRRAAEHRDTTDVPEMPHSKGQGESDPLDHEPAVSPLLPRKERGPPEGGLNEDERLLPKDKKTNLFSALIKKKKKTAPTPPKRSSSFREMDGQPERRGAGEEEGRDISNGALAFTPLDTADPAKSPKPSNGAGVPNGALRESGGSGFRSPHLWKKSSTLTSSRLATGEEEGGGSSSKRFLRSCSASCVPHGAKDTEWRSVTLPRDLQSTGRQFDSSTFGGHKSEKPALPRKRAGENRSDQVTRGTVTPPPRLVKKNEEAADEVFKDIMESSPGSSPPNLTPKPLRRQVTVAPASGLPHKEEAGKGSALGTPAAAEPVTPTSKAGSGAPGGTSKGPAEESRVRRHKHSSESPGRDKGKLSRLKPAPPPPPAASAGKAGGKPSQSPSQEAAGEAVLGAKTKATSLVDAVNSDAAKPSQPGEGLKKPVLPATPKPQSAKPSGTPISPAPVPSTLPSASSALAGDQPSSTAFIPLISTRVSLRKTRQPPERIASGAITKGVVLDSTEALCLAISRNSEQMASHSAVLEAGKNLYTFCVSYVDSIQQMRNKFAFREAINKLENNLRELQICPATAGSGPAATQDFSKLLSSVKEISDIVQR

Row | Structure (SMILES) | Potency
1 | O=S(=O)(/N=C/c1c(O)ccc2ccccc12)c1cccs1 | inactive
2 | CCNC(=O)Nc1ccc(-c2nc3c(c(N4CCOC[C@@H]4C)n2)CCN(c2ncccn2)C3)cc1 | inactive
3 | Cc1ccccc1-n1c([C@H](C)Nc2nc(N)nc3nc[nH]c23)nc2cccc(C)c2c1=O | inactive
4 | NC1(C(=O)N[C@@H](CCO)c2ccc(Cl)cc2)CCN(c2ncnc3[nH]ccc23)CC1 | inactive
5 | O=C(NC1CCNCC1)c1[nH]ncc1NC(=O)c1c(Cl)cccc1Cl | inactive
6 | Nc1nc(NCCNc2ncc(-n3ccnc3)c(-c3ccc(Cl)cc3Cl)n2)ccc1[N+](=O)[O-] | inactive
